Consider five compounds from PubChem BioAssay.

Activity calls are given as the source filed them.

A short description of assay [1]: small molecules captured by biotinylated probe aFSTL3 – biochemical, small-molecule microarray, fluorescence 635/667, stem cell growth factor project, primary screen (AID 1064).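 Also: measures binding of the biotinylated anti-FSTL3 antibody to printed compounds.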 The note with it: higher = more signal.
Assay [2] can be described thus: binders from COS7 lysate, DM2A8 probe, primary screen, torsin A project, cell lysate, small-molecule microarray, fluorescence 635/667 (AID 1065). The note with it: higher = more signal, COS7 lysate expressing mutant human TOR1A.
Assay [3] can be described thus: small molecules captured by biotinylated probe aFGF2 – biochemical, small-molecule microarray, fluorescence 635/667, stem cell growth factor project, primary screen (AID 1067).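 Also: measures binding of biotinylated aFGF2 protein to printed compounds on slides; z-score merges feature fluorescence and signal-to-noise across triplicate slides.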 The settings on record: higher = more signal.
Assay [4] is described as follows: small molecules captured by biotinylated probe aFGF10 – biochemical, small-molecule microarray, fluorescence 635/667, stem cell growth factor project, primary screen (AID 1071).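 Also: score merges 667 nm spot intensity and signal to noise from triplicate slides.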 The settings on record: higher = more signal.
Assay [5] concerns the target Neurogenic locus notch homolog protein 2 (Homo sapiens) (UniProt Q04721). Description: small molecules binding Notch2 protein – biochemical, small-molecule microarray, 635 nm fluorescence, stem cell growth factors, primary screen (AID 1073). The settings on record: higher = more signal.
The target of assay [6] is Pro-neuregulin-1, membrane-bound isoform (Homo sapiens) (UniProt Q02297). Nature of the assay: small molecules binding neuregulin-1 protein – biochemical, small-molecule microarray, fluorescence 635/667, psychiatric disease protein project, primary screen (AID 1075).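 Also: score combines 667 nm spot fluorescence with signal to noise.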 The note with it: NRG1 binding, 635 nm fluorescence, higher = more signal.
Assay [7] deals with Neuregulin-1 EGF-like domain. Nature of the assay: small molecules binding NRG1 EGF domain – biochemical, small-molecule microarray, 635 nm fluorescence, primary screen (AID 1081).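 Also: binding of the protein to compounds printed on small-molecule microarray slides.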 The settings on record: higher = more signal.
Assay [8] is described as follows: FRG1 expression reporter modulators in myotubes – cell-based, C2C12 myotubes, firefly/Renilla luciferase, luminescence, FRG1 inhibition for FSHD, primary screen (AID 1084). The settings on record: FRG1 promoter luciferase, higher = more signal, called active from +8 up or from −8 down.
Assay [9] can be described thus: small molecules captured by biotinylated probe aFST – biochemical, small-molecule microarray, fluorescence 635/667, stem cell growth factor project, primary screen (AID 1086).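 Also: score merges 667 nm fluorescence with signal-to-noise of each printed compound spot.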 The settings on record: higher = more signal.
Assay [10] can be described thus: binders of probe aHhip on microarray, primary screen, stem cell growth factor project, biochemical, small-molecule microarray, fluorescence 635/667 (AID 1087).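 Also: score merges spot fluorescence at 667nm with spot signal to noise ratio.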 The note with it: higher = more signal.
The test system of assay [11] is PRMT1 (protein arginine N-methyltransferase 1). Description: small molecules binding arginine methyltransferase PRMT1 – biochemical, small-molecule microarray, 635 nm fluorescence, primary screen (AID 1088).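 Also: binding of Prmt1 protein to compounds spotted on small-molecule microarray slides.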 The settings on record: higher = more signal.
Assay [12] in a line: growth effects on S. cerevisiae YJM789 – YJM789 clinical isolate, OD600, 24 h, basal, primary screen (AID 1089).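 Also: growth of clinical yeast isolate S. cerevisiae YJM 789 seeded 1000 cells per well; test concentration not given here.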 The settings on record: higher = more signal, called active from +8 up or from −8 down.
Assay [13] in a line: S. pombe growth modifiers, basal conditions – strain 972, OD600, 24 h, no modulator, primary screen (AID 1090).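 Also: basal condition with compound alone and no growth modifier present; test concentration not given here.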 The note with it: S. pombe 972 growth, higher = more signal, called active from +8 up or from −8 down.
A short description of assay [14]: budding yeast growth modifiers under rapamycin – strain BY4716, OD600, 96 h, primary screen (AID 1091). Also: test concentration not given here. The note with it: S. cerevisiae BY4716 + rapamycin, higher = more signal, called active from +8 up or from −8 down.
Assay [15] addresses Torsin-1A-interacting protein 2 (Homo sapiens) (UniProt Q8NFQ8). Description: small molecules binding lysate-expressed LULL1 – cell lysate, human LULL1 lysate, 635/667 nm fluorescence, primary screen (AID 1092).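 Also: probe is lysate of COS7 cells overexpressing human LULL1; score merges per-feature 667 nm fluorescence with signal-to-noise.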 The note with it: small-molecule microarray, hLULL1 lysate binding, 635 nm fluorescence; higher = more signal.
Assay [16] in a line: optical density change of DRC41 E. coli – strain DRC41, OD650, 24 h, E. coli filamentation project, primary screen (AID 1093).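 Also: MC1000 strain lacking acrAB efflux and sulA so SOS filamentation is blocked; test concentration not given here.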 The settings on record: E. coli DRC41 growth, higher = more signal, called active from +8 up or from −8 down.
The nature of assay [17]: probe aLefty2 binding to arrayed compounds – biochemical, biotinylated probe, 635/667 nm fluorescence, primary screen (AID 1094).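 Also: score merges spot fluorescence near 667 nm with spot signal-to-noise ratio.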 The note with it: small-molecule microarray, higher = more signal.
For assay [18], the system named is Noggin (protein binding on small-molecule microarray). Nature of the assay: small molecules binding Noggin protein – biochemical, 635/667 nm fluorescence, primary screen (AID 1095).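 Also: score merges 667 nm feature fluorescence with signal to noise over triplicate slides.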 The note with it: 635 nm fluorescence, higher = more signal.
In assay [19] the target is Neurogenic locus notch homolog protein 3 (Homo sapiens) (UniProt Q9UM47). Nature of the assay: small molecules binding NOTCH3 protein – biochemical, 635/667 nm fluorescence, primary screen (AID 1096). The settings on record: small-molecule microarray, 635 nm fluorescence, higher = more signal.
A short description of assay [20]: probe aEGFR binding to arrayed compounds – biochemical, biotinylated probe, 635/667 nm fluorescence, primary screen (AID 1097).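 Also: probe is a biotinylated anti-EGFR antibody binding compounds printed on slides; score combines fluorescence near 667 nm and signal to noise of each spot.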 The settings on record: small-molecule microarray, higher = more signal.

Neurogenic locus notch homolog protein 2 (Homo sapiens), sequence (Q04721 whole entry, looked up, canonical isoform): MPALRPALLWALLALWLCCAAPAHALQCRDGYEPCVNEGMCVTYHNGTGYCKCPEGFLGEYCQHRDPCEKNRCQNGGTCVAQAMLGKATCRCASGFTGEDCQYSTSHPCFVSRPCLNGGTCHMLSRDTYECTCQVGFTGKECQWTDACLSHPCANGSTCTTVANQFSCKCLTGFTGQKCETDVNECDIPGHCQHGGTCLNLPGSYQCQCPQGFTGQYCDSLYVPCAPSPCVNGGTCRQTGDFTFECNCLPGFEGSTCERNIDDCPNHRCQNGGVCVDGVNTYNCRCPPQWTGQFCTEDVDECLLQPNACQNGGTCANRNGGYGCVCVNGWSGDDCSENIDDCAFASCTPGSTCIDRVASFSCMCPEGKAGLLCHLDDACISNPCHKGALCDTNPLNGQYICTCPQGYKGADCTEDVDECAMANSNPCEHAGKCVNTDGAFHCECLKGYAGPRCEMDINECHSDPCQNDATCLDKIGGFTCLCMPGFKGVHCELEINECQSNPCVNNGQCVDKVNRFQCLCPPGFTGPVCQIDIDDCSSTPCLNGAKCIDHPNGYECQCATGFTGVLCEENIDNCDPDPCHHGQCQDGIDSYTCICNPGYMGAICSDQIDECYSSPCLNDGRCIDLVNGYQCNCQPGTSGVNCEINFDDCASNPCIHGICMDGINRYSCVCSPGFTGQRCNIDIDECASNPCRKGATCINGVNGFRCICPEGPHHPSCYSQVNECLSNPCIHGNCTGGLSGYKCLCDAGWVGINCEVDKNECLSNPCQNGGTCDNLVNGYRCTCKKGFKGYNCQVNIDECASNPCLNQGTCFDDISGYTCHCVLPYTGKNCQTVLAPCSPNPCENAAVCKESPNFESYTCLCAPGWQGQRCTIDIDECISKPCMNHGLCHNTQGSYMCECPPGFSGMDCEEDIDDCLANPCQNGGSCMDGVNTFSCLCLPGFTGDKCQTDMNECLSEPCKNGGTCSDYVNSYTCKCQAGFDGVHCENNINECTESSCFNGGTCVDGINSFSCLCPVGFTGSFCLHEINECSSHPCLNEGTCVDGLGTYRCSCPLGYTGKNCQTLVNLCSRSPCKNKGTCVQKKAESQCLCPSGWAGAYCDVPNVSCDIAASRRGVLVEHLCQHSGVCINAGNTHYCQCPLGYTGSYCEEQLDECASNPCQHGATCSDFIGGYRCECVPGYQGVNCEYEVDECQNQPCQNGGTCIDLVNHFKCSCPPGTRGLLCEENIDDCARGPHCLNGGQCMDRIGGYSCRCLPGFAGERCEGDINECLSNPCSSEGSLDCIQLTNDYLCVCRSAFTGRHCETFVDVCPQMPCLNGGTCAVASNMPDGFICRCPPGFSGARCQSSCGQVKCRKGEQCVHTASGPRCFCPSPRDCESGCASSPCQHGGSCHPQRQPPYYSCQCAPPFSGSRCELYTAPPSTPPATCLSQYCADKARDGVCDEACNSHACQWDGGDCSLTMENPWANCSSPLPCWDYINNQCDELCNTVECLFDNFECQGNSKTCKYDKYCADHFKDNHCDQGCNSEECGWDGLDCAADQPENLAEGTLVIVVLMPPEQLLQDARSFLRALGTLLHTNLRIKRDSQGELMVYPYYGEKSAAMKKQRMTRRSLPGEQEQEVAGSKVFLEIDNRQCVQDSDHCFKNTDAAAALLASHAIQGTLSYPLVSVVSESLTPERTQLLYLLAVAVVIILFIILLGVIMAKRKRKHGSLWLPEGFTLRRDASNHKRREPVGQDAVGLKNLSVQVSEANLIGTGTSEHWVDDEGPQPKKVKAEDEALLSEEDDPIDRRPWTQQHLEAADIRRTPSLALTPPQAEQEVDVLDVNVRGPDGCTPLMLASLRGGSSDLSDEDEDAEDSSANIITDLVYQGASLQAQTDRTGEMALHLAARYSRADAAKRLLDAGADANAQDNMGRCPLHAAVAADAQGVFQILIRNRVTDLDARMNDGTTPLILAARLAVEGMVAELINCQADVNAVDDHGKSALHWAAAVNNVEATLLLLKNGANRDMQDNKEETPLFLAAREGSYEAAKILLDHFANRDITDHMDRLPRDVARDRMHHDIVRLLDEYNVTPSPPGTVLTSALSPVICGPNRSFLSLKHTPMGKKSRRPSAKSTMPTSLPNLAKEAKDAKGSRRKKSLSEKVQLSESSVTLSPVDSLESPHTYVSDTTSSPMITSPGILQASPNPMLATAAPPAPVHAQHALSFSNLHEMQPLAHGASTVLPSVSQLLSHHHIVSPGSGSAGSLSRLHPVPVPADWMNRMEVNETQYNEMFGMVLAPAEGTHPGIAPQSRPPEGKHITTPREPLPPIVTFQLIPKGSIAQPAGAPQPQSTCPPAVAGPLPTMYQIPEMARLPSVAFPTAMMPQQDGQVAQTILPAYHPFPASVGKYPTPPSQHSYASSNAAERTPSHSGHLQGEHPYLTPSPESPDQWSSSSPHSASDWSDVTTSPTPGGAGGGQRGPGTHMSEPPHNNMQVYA
Torsin-1A-interacting protein 2 (Homo sapiens), sequence (Q8NFQ8 whole entry, looked up): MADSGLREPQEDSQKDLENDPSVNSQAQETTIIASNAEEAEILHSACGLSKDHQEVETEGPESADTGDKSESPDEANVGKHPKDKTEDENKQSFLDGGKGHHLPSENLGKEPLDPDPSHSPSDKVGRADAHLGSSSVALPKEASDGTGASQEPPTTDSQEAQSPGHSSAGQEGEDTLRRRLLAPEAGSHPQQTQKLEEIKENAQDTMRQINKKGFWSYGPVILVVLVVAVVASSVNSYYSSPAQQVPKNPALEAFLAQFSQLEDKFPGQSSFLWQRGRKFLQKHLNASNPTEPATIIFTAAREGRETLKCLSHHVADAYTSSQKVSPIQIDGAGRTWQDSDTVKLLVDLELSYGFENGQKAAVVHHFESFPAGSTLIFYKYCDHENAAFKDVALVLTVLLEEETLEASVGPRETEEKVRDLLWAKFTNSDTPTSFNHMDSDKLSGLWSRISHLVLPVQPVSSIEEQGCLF
Pro-neuregulin-1, membrane-bound isoform (Homo sapiens), sequence (Q02297 whole entry, looked up, the tested form may be a part, canonical isoform): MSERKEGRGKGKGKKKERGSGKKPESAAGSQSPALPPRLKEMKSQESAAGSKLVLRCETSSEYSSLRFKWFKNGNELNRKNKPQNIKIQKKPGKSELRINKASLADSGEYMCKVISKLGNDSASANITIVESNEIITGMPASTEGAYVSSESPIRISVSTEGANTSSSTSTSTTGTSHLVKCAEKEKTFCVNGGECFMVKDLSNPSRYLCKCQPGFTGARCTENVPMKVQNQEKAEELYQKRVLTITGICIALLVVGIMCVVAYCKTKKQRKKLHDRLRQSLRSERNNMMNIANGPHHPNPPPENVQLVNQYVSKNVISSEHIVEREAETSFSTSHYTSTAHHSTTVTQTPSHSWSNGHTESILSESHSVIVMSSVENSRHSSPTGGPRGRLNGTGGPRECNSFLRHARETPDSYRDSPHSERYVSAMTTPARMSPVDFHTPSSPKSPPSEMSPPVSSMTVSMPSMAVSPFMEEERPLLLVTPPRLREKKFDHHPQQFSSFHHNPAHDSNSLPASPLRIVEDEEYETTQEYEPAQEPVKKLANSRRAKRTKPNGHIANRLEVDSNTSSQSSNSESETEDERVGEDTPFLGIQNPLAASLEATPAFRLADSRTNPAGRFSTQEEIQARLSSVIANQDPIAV

With `CC(C)(C)OC(=O)CC[C@@]1(C(=O)O)N=C(c2ccc(OCCCO)cc2)O[C@@H]1c1ccccc1N=[N+]=[N-]`, the composite z-score in [1] came to 1.09; in [2], 1.56; in assay [3], 0.0918; in [4], 1.11; in assay [5], 0.984; in [6], 1. In addition, the composite z-score in assay [7] was 1.15; in assay [9] it was 0.457; in assay [10], -0.277; in [11], 1.15; in assay [15] it was 2.15; in [17] it was 0.553. Moreover, the composite z-score in assay [18] was -0.569; in assay [19], 0.104; in assay [20], 0.325. Further, the z-score in [8] is 6.94 (inactive); in [12], 0.949 (inactive); in assay [13], 0.419 (inactive); in assay [14], -0.286 (inactive); in assay [16], 0.484 (inactive).
As for `CCCN1C(=O)[C@]2(COC(c3ccc(OCCCO)cc3)=N2)Cc2ccccc21`, the composite z-score was 0.955 in assay [1]; 0.325 in assay [2]; 0.0092 in [3]; 0.251 in assay [4]; 0.419 in assay [5]; 1.41 in [6]. The composite z-score is 1.18 in assay [7]; 0.486 in assay [9]; 0.0044 in assay [10]; 1.18 in assay [11]; 2.88 in assay [15]; 0.303 in [17]. Besides, the results for the composite z-score in assay [18], in [19] and in assay [20] were 0.134, 0.112 and -0.0774, respectively. In addition, the z-score in [8] was -0.0593 (inactive); in assay [12], -0.102 (inactive); in [13], -2.37 (inactive); in [14] it was -1.35 (inactive); in assay [16] it was 0.525 (inactive).
As to `COC(=O)[C@@]1(Cc2ccc(OC)cc2)[C@H]2c3cc(C(=O)N4CCCC4)n(Cc4cc(F)cc5c4OCOC5)c3C[C@H]2CN1C(=O)c1ccccc1`, the composite z-score in assay [1] is 0.152; in assay [2], -0.0429; in assay [3] it was 0.275; in assay [4], 0.535; in assay [5], 1.74; in assay [6] it was 2.29. In addition, the composite z-score in assay [7] is 1.28; in assay [9], 0.83; in assay [10] it was 1.14; in [11], -0.829; in [15] it was 3.27; in [17] it was 0.499. For the same compound, the composite z-score is -0.307 in assay [18], 0.77 in [19] and 0.241 in assay [20]. The z-score is 1.61 (inactive) in assay [8]; -0.0795 (inactive) in [12]; -0.87 (inactive) in [13]; 0 (inactive) in [14]; -1.28 (inactive) in assay [16].
Regarding `COc1cccc(C(=O)O[C@H]2CC[C@]3(C)C4=C(CCC3C2(C)C)[C@]2(C)CC[C@H]([C@H](C)CCCC(C)C)[C@@]2(C)CC4)c1` (stereo not given in full), the composite z-score in assay [1] was -0.526; in assay [2] it was 0.0024; in assay [3], -0.0425; in assay [4], 0.366; in assay [5], -0.87; in assay [6] it was 0.103. Further, the composite z-score is 0.181 in assay [7]; 0.169 in [9]; 0.0722 in assay [10]; -0.0398 in assay [11]; 0.385 in assay [15]; -0.082 in assay [17]. Also, the composite z-score in [18] is 0.383; in [19], 0.618; in [20] it was -0.0158. In addition, the z-score was -1.06 (inactive) in assay [8]; -1.73 (inactive) in assay [12]; -1.08 (inactive) in assay [13]; -0.166 (inactive) in assay [14]; 2.43 (inactive) in assay [16].
With `CC(C)(C)N1CC=CC23O[C@@H]4/C=C\CCCOC(=O)C4[C@H]2C(=O)N(CCO)[C@@H]3C1=O` (stereo not given in full), the composite z-score was 0.29 in assay [1]; -1.05 in assay [2]; -0.045 in assay [3]; 0.588 in assay [4]; -0.931 in [5]; 0.208 in assay [6]. The composite z-score in [7] is 0.938; in [9] it was -0.681; in [10], -0.236; in assay [11] it was -0.344; in assay [15], 1.94; in [17], -0.241. The figures for the composite z-score in assay [18], in assay [19] and in assay [20] were -0.551, -0.871 and -0.272, respectively. Further, the z-score was 0.911 (inactive) in [8]; 0.478 (inactive) in assay [12]; 0.224 (inactive) in assay [13]; -0.1 (inactive) in assay [14]; 1.54 (inactive) in [16].
